# PubChem BioAssay (NCATS)
# Inconclusive results are not listed. A call without a number means that no potency is given here. Active and inactive are the calls of the source. Calls follow the shape of the dose curve; as a rule, active = well fitted curve in the direction sought with a large enough effect; inconclusive = small, poorly fitted or top-dose-only effect, or another doubt; inactive = no such curve, though single readings can be large; an effect the other way counts as inactive or inconclusive.
# How the values were obtained:
# [1] = qHTS of pediatric cancer cell lines to identify multiple opportunities for drug repurposing: Primary screen for TC32 cells (AID 1347089); also: nearly all actives have a fitted effect of over 60% in size; also: potency is read from the fitted curve at half-maximal effect
# In short: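 In the primary qHTS, MIPE compounds were tested at 11 concentrations (0.78 nM to 46 µM) and NPC compounds at 8 (0.59 nM to 46 µM) on TC32 cells for 48 h. CellTiter-Glo luminescence gave viability.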
# [2] = qHTS of pediatric cancer cell lines to identify multiple opportunities for drug repurposing: Primary screen for SJ-GBM2 cells (AID 1347091); also: potency is read from the fitted curve at half-maximal effect
# In short: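 Viability measured as metabolically active cells via CellTiter-Glo luminescence following 48 hours of compound exposure, 11-point dilutions in confirmatory testing. 500-1,000 cells/well plated 5 hours before dosing; controls were DMSO and 2.3 µM bortezomib.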
# [3] = qHTS of pediatric cancer cell lines to identify multiple opportunities for drug repurposing: Primary screen for SK-N-MC cells (AID 1347093); also: potency is read from the fitted curve at half-maximal effect
# In short: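 Metabolically active cells were quantified by ATP-dependent luminescence (CellTiter-Glo, 15 min at room temperature) following 48 h treatment. Cells had been plated at 500-1,000 per well and settled for 5 h beforehand.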
# [4] = qHTS of pediatric cancer cell lines to identify multiple opportunities for drug repurposing: Primary screen for BT-37 cells (AID 1347094); also: potency is read from the fitted curve at half-maximal effect
# In short: (§1)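 Readout: CellTiter-Glo luminescence, 48 h treatment. Controls DMSO (neutral) and bortezomib 2.3 µM final (positive). Potency and efficacy taken from primary-screen concentration-response curves.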
# [5] = qHTS of pediatric cancer cell lines to identify multiple opportunities for drug repurposing: Primary screen for SK-N-SH cells (AID 1347098); also: nearly all actives have a fitted effect of over 65% in size; also: potency is read from the fitted curve at half-maximal effect
# In short: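 Cells (500-1,000/well) rested 5 h, then received compounds for 48 h; metabolically active cells were measured by CellTiter-Glo luminescence. Final concentrations spanned up to 46 µM (MIPE, 11-point) or 0.59 nM-46 µM (NPC, 8-point) in primary screens, 11-point in follow-ups.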
# [6] = qHTS of pediatric cancer cell lines to identify multiple opportunities for drug repurposing: Primary screen for U-2 OS cells (AID 1347096); also: nearly all actives have a fitted effect of over 50% in size
# In short: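 Viability after 48 h compound treatment at 37C, 500-1,000 cells/well, read as ATP luminescence with CellTiter-Glo. Primary screens used 11-point (MIPE, 0.78 nM-46 µM) or 8-point (NPC, 0.59 nM-46 µM) final concentrations; follow-up screens used 11-point dilutions.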
# [7] = qHTS of pediatric cancer cell lines to identify multiple opportunities for drug repurposing: Primary screen for Saos-2 cells (AID 1347097); also: nearly all actives have a fitted effect of over 40% in size; also: potency is read from the fitted curve at half-maximal effect
# In short: as §1
# [8] = qHTS of pediatric cancer cell lines to identify multiple opportunities for drug repurposing: Primary screen for NB-EBc1 cells (AID 1347095); also: potency is read from the fitted curve at half-maximal effect
# In short: as §1
# [9] = qHTS of pediatric cancer cell lines to identify multiple opportunities for drug repurposing: Primary screen for A673 cells (AID 1347092); also: nearly all actives have a fitted effect of over 45% in size; also: potency is read from the fitted curve at half-maximal effect
# In short: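 48 h compound exposure, A673, 500-1,000 cells/well, 37 degrees C/5% CO2. MIPE: 11-point, 0.78 nM-46 µM; NPC: 8-point, 0.59 nM-46 µM (final). Readout CellTiter-Glo luminescence after 15 min RT.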
Structure (SMILES),Potency [1],Potency [2],Potency [3],Potency [4],Potency [5],Potency [6],Potency [7],Potency [8],Potency [9]
CC(=O)Nc1cccc(-n2c(=O)n(C3CC3)c(=O)c3c(Nc4ccc(I)cc4F)n(C)c(=O)c(C)c32)c1,inactive,inactive,7.43 µM (active),inactive,3.41 µM (active),–,–,–,–
OC[C@H]1O[C@@H](OCCc2ccc(O)cc2)[C@H](O)[C@@H](O)[C@H]1O,inactive,inactive,26.4 µM (active),–,–,inactive,–,–,–
COc1cc2c(cc1OC)[C@@H]1Cc3ccc(OC)c(OC)c3CN1CC2,inactive,inactive,inactive,–,–,inactive,inactive,–,–
CNc1nc(-c2ccc3c(N)n[nH]c3c2)cc(N2C[C@@H](C(=O)NC3CCCCC3)CC[C@@H]2C)n1,inactive,23.5 µM (active),4.18 µM (active),–,–,–,–,–,–
C[C@@H]1C[C@H]2[C@@H]3CCC4=CC(=O)C=C[C@]4(C)[C@@]3(F)[C@@H](O)C[C@]2(C)[C@@]1(O)C(=O)CO,inactive,inactive,–,–,–,inactive,inactive,inactive,–
COc1ccc2ccc(=O)oc2c1CC=C(C)C,inactive,inactive,9.35 µM (active),–,inactive,–,18.7 µM (active),–,–
C[C@@H](O[C@H]1OCCN(Cc2n[nH]c(=O)[nH]2)[C@@H]1c1ccc(F)cc1)c1cc(C(F)(F)F)cc(C(F)(F)F)c1,inactive,23.5 µM (active),–,27.3 µM (active),–,inactive,26.4 µM (active),23.5 µM (active),–
CCCCC[C@H](O)C=C[C@H]1[C@H](O)CC(=O)[C@H]1CCCCCCC(=O)O,inactive,inactive,inactive,inactive,inactive,–,inactive,inactive,–
CC(C)=CCCC(C)=CCCC(C)=CCCC(C)=CCCC(C)=CCCC(C)=CCCC(C)=CCCC(C)=CCCC(C)=CCO,inactive,inactive,inactive,inactive,inactive,inactive,inactive,inactive,–
O=C(Nc1cccc(C(F)(F)F)c1)Nc1cc(S(=O)(=O)NC2CC2)ccc1-c1ccsc1,inactive,26.4 µM (active),–,–,inactive,inactive,29.6 µM (active),23.5 µM (active),–
OCCn1cc(-c2ccc3c(c2)CCC3=NO)c(-c2ccncc2)n1,inactive,inactive,–,–,19.2 µM (active),inactive,inactive,inactive,–
C#CCN(C)CC1=Cc2ccccc2Oc2ccccc21,inactive,inactive,–,inactive,inactive,inactive,–,–,–
CC(C)(CO)[C@@H](O)C(=O)NCCC(=O)O,inactive,inactive,–,inactive,inactive,inactive,inactive,inactive,–
O=S(=O)(O)c1ccc2cc(N=Nc3cc(S(=O)(=O)O)c4cccnc4c3O)ccc2c1,inactive,inactive,18.7 µM (active),–,–,inactive,–,–,–
OC1CCC(Nc2ncc3nc(Nc4c(F)cc(F)cc4F)n([C@@H]4CCOC4)c3n2)CC1 (stereo partly specified),inactive,9.35 µM (active),–,–,inactive,–,–,5.26 µM (active),–
CCOC(=O)N1CCN([N+]([O-])=NOc2cc(ON=[N+]([O-])N3CCN(C(=O)OCC)CC3)c([N+](=O)[O-])cc2[N+](=O)[O-])CC1,inactive,14.8 µM (active),inactive,–,inactive,inactive,–,5.9 µM (active),–
O=C(O)CCC=CCC[C@@H]1[C@H](N2CCCCC2)[C@@H](O)C[C@@H]1OCc1ccc(-c2ccccc2)cc1,inactive,inactive,26.4 µM (active),inactive,–,inactive,inactive,inactive,–
COc1c(C)c2c(c(O)c1CC=C(C)CCC(=O)OCCN1CCOCC1)C(=O)OC2,4.66 µM (active),inactive,–,1.53 µM (active),–,–,inactive,–,–
OC[C@H]1O[C@@H](Oc2ccc(O)cc2)[C@H](O)[C@@H](O)[C@H]1O,inactive,inactive,–,inactive,inactive,inactive,inactive,inactive,–
COc1cc2ncn(-c3cc(OCc4ccccc4S(C)(=O)=O)c(C#N)s3)c2cc1OC,inactive,–,13.2 µM (active),inactive,–,inactive,–,inactive,23.5 µM (active)

Structure (SMILES),Potency [1],Potency [2],Potency [3],Potency [4],Potency [5],Potency [6],Potency [7],Potency [8],Potency [9]
O=C(C=Cc1ccc(O)cc1)c1ccc(O)cc1O,inactive,–,37.2 µM (active),–,6.07 µM (active),–,18.7 µM (active),–,18.7 µM (active)
CN(C)CCCNC(=O)c1ccc(-c2cc(O)c3ncccc3c2)cc1,inactive,–,inactive,–,–,inactive,–,–,23.5 µM (active)
CCCCc1ccc(NS(=O)(=O)c2ccc(C)c(C(=O)N3CCN(c4cccc(C)c4C)CC3)c2)cc1,inactive,20.9 µM (active),–,–,–,inactive,–,–,–
COc1cc2ncnc(Nc3cc(Br)c(O)c(Br)c3)c2cc1OC,inactive,–,0.0066 µM (active),–,–,inactive,20.9 µM (active),–,0.0118 µM (active)
CC[C@H](CC#N)OC(=O)N[C@@H](C)c1cccc(NC(=O)Nc2ccc(-c3cnco3)c(OC)c2)c1,1.04 µM (active),–,0.59 µM (active),0.485 µM (active),inactive,–,18.7 µM (active),0.296 µM (active),0.743 µM (active)
Cc1cccc(Nc2nc(N[C@@H]3CCCC[C@H]3N)ncc2C(N)=O)c1,inactive,–,–,27.3 µM (active),27.1 µM (active),–,–,inactive,18.7 µM (active)
C[C@@H](NC(=O)c1ncnc(N)c1Cl)c1ncc(C(=O)Nc2cc(C(F)(F)F)c(Cl)cn2)s1,inactive,–,–,–,19.2 µM (active),inactive,–,14.8 µM (active),18.7 µM (active)
COc1ccc2c(c1)c(C1=C(c3c[nH]c4ccccc34)C(=O)NC1=O)cn2CCCN(C)C,inactive,–,–,–,21.5 µM (active),inactive,–,–,23.5 µM (active)
Nc1ccn([C@@H]2O[C@H](CO)[C@@H](O)[C@H]2O)c(=O)n1,0.0294 µM (active),–,–,0.0077 µM (active),inactive,inactive,–,33.2 µM (active),0.0235 µM (active)
Cc1cc(CS(=O)(=O)c2ccccc2)cc(OCc2ccc(CN3CCC[C@H]3CO)cc2)c1,inactive,–,2.64 µM (active),–,–,inactive,–,inactive,5.9 µM (active)
COc1cc([C@H]2Oc3cc([C@H]4Oc5cc(O)cc(O)c5C(=O)[C@H]4O)ccc3O[C@H]2CO)ccc1O,inactive,–,20.9 µM (active),inactive,–,inactive,–,–,23.5 µM (active)
Cc1ccc(NC(=O)c2ccc(CN3CCN(C)CC3)cc2)cc1Nc1nc(-c2cccnc2)cs1,inactive,–,–,–,–,–,–,inactive,11.8 µM (active)
Cc1ccc(S(=O)(=O)Nc2nc3ccccc3nc2Nc2ccc3nsnc3c2)cc1,inactive,–,0.0512 µM (active),0.0376 µM (active),–,–,0.0457 µM (active),0.645 µM (active),0.0013 µM (active)
CCC(=C(c1ccc(O)cc1)c1ccc(OCCNC)cc1)c1ccccc1,inactive,–,–,–,34.1 µM (active),–,–,–,37.2 µM (active)
C[C@@]1(c2cc(-c3cncnc3)c(F)cc2F)CCSC(N)=N1,inactive,–,2.96 µM (active),–,12.1 µM (active),inactive,2.96 µM (active),–,0.0469 µM (active)
O=C(Nc1cccc(Cl)c1)Nc1ncc(CCNc2ncnc3ccsc23)s1,0.739 µM (active),–,–,–,–,inactive,2.96 µM (active),–,14.8 µM (active)
CC1CCN(c2cc(N3CCN(C)CC3)ccc2NC(=O)c2cc(C#N)c[nH]2)CC1,inactive,–,inactive,inactive,21.5 µM (active),inactive,–,–,inactive
CC(C)(F)C[C@H](N[C@@H](c1ccc(-c2ccc(S(C)(=O)=O)cc2)cc1)C(F)(F)F)C(=O)NC1(C#N)CC1,inactive,14.8 µM (active),–,–,inactive,inactive,inactive,–,–
Cc1cc(C(C)Nc2ccccc2)c2nc(N3CCOCC3)cc(=O)n2c1 (stereo unspecified),inactive,–,–,–,–,inactive,–,inactive,0.935 µM (active)
